According to PubChem BioAssay AID489043 (National Center for Advancing Translational Sciences (NCATS), 2010):
Inconclusive results are not listed. Calls of active or inactive are those of the source. Calls come from the whole dose curve; as a rule, active = well fitted activation curve with a large enough effect; inconclusive = small, poorly fitted or top-dose-only effect; inactive = flat fitted curve, though single readings scatter.

target: Relaxin receptor 2 (Homo sapiens) (UniProt Q8WXD0); test: qHTS Assay for Agonists of the Relaxin Receptor RXFP1: RXFP2 Hit Validation; conditions: HEK293 RXFP2 cAMP TR-FRET, 30 min; series mostly up to 115 µM; activation: at the top concentration; note: nearly all actives have a fitted effect of over 65% in size
Description: NIH Chemical Genomics Center [NCGC] NIH Molecular Libraries Probe Production Centers Network [MLPCN] MLPCN Grant: R03 MH085705-01A1 Assay Submitter (PI): Alexander Agoulnik NCGC Assay Overview: The relaxin hormone is involved in the variety of biological functions in normal tissues and diseases. The role of relaxin is well-established in female reproduction and parturition, mammary gland and endometrial development, maintenance of myometrial quiescence during pregnancy. Relaxin signaling through its G protein-coupled receptor (GPCR) RXFP1 results in ECM remodeling through regulation of collagen deposition, cell invasiveness, proliferation and overall tissue homeostasis. […] Recombinant human relaxin (rhRlx) is currently being tested in clinical trials as a protective agent in congestive heart failure, in treating severe preeclampsia, and as an anti-fibrotic agent in systemic sclerosis. Upon relaxin binding RXFP1 activation leads to the activation of adenylate cyclase (AC) via Gs. cAMP will activate PKA, which phosphorylates many signaling proteins. Thus, detection of cAMP increase is an easy and reliable indication of relaxin receptor activation. To screen for agonists of the relaxin receptor, a HEK293T cell line stably transfected with RXFP1 was used. RXFP1 activation was assayed by changes in cAMP levels as detected with a time-resolved fluorescence energy transfer (TR-FRET) cAMP detection kit. This assay measures activation of a cell expressing RXFP2, another GPCR targeted by relaxin, to determine the selectivity of compounds for RXFP1.
NCGC Assay Protocol Summary: This is a cell-based assay for cAMP second messenger response to screen for agonists of the RXFP2 receptor. The assay was conducted in the presence of a PDE4 inhibitor (Ro 20174). The cells were lysed and the cAMP levels were measured with a TR-FRET cAMP kit. Presence of cAMP in the cell lysate disrupts binding between the cryptate-labeled anti-cAMP and d2-labeled cAMP pair, leading to a decrease in the TR-FRET signal. Data were normalized to the controls for basal activity (buffer only) and 100% activity (29 nM porcine relaxin). The EC50 values were determined from concentration-response data modeled with the standard Hill equation 1536-well assay protocol for the HEK293 RXFP2 cAMP assay: (1) Add 3 ul HEK293 RXFP2 cell culture. 2000 cells/well in DMEM/F12, 10% FBS, 1x Pen/Strep (dispensed offline with MultiDrop Combi). (2) Incubate 16-24 hr at 37C, 5% CO2. (3) Add 1 ul 400uM Ro20174 in DPBS, 0.05% BSA, 0.005% Tween 20. (3) Add 23 nl compounds in DMSO solution. Final concentration was 0.5 - 58 uM. (4) Incubate 30 min at 37C, 5% CO2. (5) Add 1 ul cAMP-d2 in lysis buffer (HTRF cAMP HiRange kit, CisBio). (6) Add 1 ul anti-cAMP antibody-cryptate in lysis buffer (HTRF cAMP HiRange kit, CisBio). (7) Incubate 30 min at room temperature. […] Keywords: relaxin, RXFP1, RXFP2, G-protein coupled receptor, cAMP, agonist, high throughput screening, MLSMR, MLSCN, NIH Roadmap, qHTS and NCGC
Potency is the fitted concentration of half-maximal effect.

Sequence of Relaxin receptor 2 (Homo sapiens) (Q8WXD0 whole entry, looked up): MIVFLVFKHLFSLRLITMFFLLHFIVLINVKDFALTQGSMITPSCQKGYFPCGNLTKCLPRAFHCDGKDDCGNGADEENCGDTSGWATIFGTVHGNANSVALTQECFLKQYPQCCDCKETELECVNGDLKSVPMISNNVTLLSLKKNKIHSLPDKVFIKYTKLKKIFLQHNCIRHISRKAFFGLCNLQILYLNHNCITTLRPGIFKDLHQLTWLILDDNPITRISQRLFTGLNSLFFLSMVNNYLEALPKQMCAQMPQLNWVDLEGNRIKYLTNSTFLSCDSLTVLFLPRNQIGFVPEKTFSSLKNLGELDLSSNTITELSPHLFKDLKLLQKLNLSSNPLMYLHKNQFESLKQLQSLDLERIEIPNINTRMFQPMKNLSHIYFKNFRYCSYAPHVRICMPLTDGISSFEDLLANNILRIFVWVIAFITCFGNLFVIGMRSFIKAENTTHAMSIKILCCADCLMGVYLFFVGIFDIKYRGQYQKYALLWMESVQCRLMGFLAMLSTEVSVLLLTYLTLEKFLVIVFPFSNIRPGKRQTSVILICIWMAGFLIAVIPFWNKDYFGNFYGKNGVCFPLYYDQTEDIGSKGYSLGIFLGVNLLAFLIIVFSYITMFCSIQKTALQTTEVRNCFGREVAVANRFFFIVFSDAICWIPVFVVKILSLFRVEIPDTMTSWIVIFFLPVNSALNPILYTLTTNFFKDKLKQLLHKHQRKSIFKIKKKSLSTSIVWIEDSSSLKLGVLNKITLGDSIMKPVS

SMILES | activation | Potency
O=C(Nc1ccc(Cl)cc1)Nc1ccccc1Sc1ncc([N+](=O)[O-])s1 | 9.11% (inactive) | 
O=C(Nc1ccccc1C(=O)NCc1ccco1)c1ccco1 | 13% [at 125 µM] (inactive) | 
Cc1ccc(CN(C)C(=O)c2ccccc2NC(=O)c2ccccc2)o1 | -1.29% [at 125 µM] (inactive) | 
CC(C)n1cnc2c(N(C)c3cccc(Cl)c3)nc(N(CCO)CCO)nc21 | -4.45% (inactive) | 
O=C(Cn1cnc2c(nnn2-c2ccc(F)cc2)c1=O)NCC1CCCO1 (stereo not given) |  | 11 µM (active)
COc1cccc(CNC(=O)c2ccc(CS(=O)Cc3ccc(C)cc3)o2)c1 (stereo not given) | 1.23% [at 44.7 µM] (inactive) | 
COc1ccccc1CNS(=O)(=O)c1cc(CN2C(=O)c3cccnc3C2=O)ccc1OC |  | 30.9 µM (active)
CCn1c(SCC(=O)Nc2ccc(NC(C)=O)cc2)nc2c1c(=O)n(C)c(=O)n2C |  | 27.5 µM (active)
C=CCOc1c(Cl)cc(CNc2ccc(N(C)C)cc2)cc1OC | 6.02% (inactive) | 
COC(=O)c1nc2ccc(N3CCOCC3)cc2c(C)c1C(=O)OC |  | 38.9 µM (active)
O=C1CN(c2nc3ccccc3n3cnnc23)CC(=O)N1CCc1ccccc1 | 9.22% [at 44.7 µM] (inactive) | 
O=C(O)c1ccc(N2C(=O)c3cccc4c(C(=O)O)ccc(c34)C2=O)cc1 |  | 47.3 µM (active)
CCN1CCN(C(=O)CCc2nnc3ccc(N4CCC5(CC4)OCCO5)nn23)CC1 |  | 38.9 µM (active)
COc1ccc(S(=O)(=O)Nc2ccccn2)c(C)c1C | 1.66% [at 44.7 µM] (inactive) | 
CCN(CC)C(=O)c1cc(Cl)ccc1NC(=O)c1ccco1 | -3.03% [at 125 µM] (inactive) | 
C=C[C@@]1(C)CC(=O)[C@]2(O)[C@@]3(C)[C@@H](O)CCC(C)(C)[C@@H]3[C@H](O)[C@H](OC(C)=O)[C@@]2(C)O1 |  | 0.0488 µM (active)
O=C(Nc1ccccc1)c1ccccc1NC(=O)C1CCCCC1 | 5.98% [at 125 µM] (inactive) | 
CC1CCCCN1C(=O)c1ccccc1NC(=O)c1ccco1 (stereo not given) | 3.11% [at 125 µM] (inactive) | 
CCN(CC)S(=O)(=O)c1cccc(N=Nc2c(O)c3ccccc3oc2=O)c1 |  | 34.6 µM (active)
Cc1cc(C)c(NC(=O)CS(=O)CC(=O)Nc2ccc(F)cc2F)c(C)c1 (stereo not given) | 4.28% (inactive) | 

SMILES | activation | Potency
Cc1cccc(NC(=O)c2ccccc2NC(=O)c2ccco2)c1 | -1.83% [at 125 µM] (inactive) | 
CC(=O)Nc1c2c3c(cccc3n(C)c1=O)C(=O)c1ccccc1-2 | 20.1% [at 44.7 µM] (inactive) | 
CCN(CC)S(=O)(=O)c1ccc(C)c(NC(=O)Cn2cnc3cc([N+](=O)[O-])ccc3c2=O)c1 |  | 30.9 µM (active)
CC1(C)Cc2nc3sc4c(SCC(=O)NC(c5ccccc5)c5ccccc5)ncnc4c3cc2CO1 |  | 6.15 µM (active)
CC(C)C(=O)Nc1ccc(Nc2ccccc2)cc1 | -2.4% (inactive) | 
Cc1cc(C(=O)COC(=O)Cn2cnc3c2c(=O)n(C)c(=O)n3C)c(C)n1C |  | 15.5 µM (active)
Cc1ccccc1OCC(=O)Nc1sc(C(=O)Nc2cccc(C)c2C)c(C)c1C#N |  | 6.9 µM (active)
Cc1ccccc1NC(=O)CNc1ccccc1C(=O)NCc1ccco1 | 2.32% [at 125 µM] (inactive) | 
Cc1cc(Br)c2nc3c(c(C(=O)O)c2c1)CCCCC3 |  | 1.94 µM (active)
O=C(O)c1ccc(CN2C(=O)c3ccc(C(=O)O)cc3C2=O)cc1 | 5.29% (inactive) | 
N#Cc1c(N)nc(SCC(=O)C23CC4CC(CC(C4)C2)C3)c(C#N)c1-c1ccc(Cl)cc1 |  | 12.3 µM (active)
CCN(c1ccccc1)S(=O)(=O)c1ccc(OC)c(NC(=O)C2CC(=O)N(Cc3ccccc3)C2)c1 (stereo not given) | -2.75% (inactive) | 
CCn1c(=O)c2sccc2n2c(CCCC(=O)NCc3cccnc3)nnc12 | 27.9% (inactive) | 
Cc1cccc(-c2nnc(SCC(=O)NC3CC3)n2C)c1 | -25.5% (inactive) | 
Cc1ccc(CN(C)C(=O)c2ccc3c(c2)NC(=O)CS3)o1 | -25.2% (inactive) | 
CCNc1nc(NCC)nc(N(C)/N=C/c2ccco2)n1 | 7.92% (inactive) | 
COc1ccc(OC)c(NC(=O)CSc2ccc3nnc(-c4cccnc4)n3n2)c1 | 26.5% (inactive) | 
O=C(O)CSc1ccnc2cc(Cl)ccc12 |  | 21.8 µM (active)
CC(C)(C)C(=O)Nc1ccccc1C(=O)NCc1ccco1 | 4.53% [at 125 µM] (inactive) | 
O=C(Nc1ccccc1C(=O)NCc1ccc(Cl)cc1)c1ccco1 | -1.91% [at 125 µM] (inactive) | 
